Bioassay records from PubChem BioAssay.
Shown is part of a subset that was picked to be rich in hits.
USP2a block: inhibitors of human ubiquitin-specific protease USP2a; USP2 core, Ub-CHOP2 coupled fluorogenic reporter, 485/531; Potency, µM (doses to about 38.3 µM), inactives show at the top dose activity change, negative = inhibition, usual class: inhibitors; 330,000 tested, 0.01% active; AID 463254;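 note: plate controls were DMSO wells for no effect and full inhibition by NEM control for full effect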
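Deubiquitinase activity read as fluorescence (485/531 nm) after Ub-CHOP2 cleavage activates the enterokinase reporter on its substrate; USP2 core 10nM, Ub-CHOP2 and substrate 25nM each, 30min compound preincubation then 60min RT; data normalized to NEM, curves fitted.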
ClpP mod: qHTS Assay for Activators of ClpP. ATP-dependent Clp protease proteolytic subunit (Bacillus subtilis (strain 168)), P80244. purified B. subtilis ClpP, FRET peptide cleavage, 20 min. Potency, µM (titrated, usually from 57.5 µM), for the others: at the highest dose activity change, negative = active. 340,000 tested, 1.9% active; active = well fitted falling curve with a large enough effect; inconclusive = small, poorly fitted or top-dose-only effect; inactive = no such curve, though single readings can be large or run the other way; note: the source files actives as falling curves though it sought activators and does not explain the sign; nearly all actives have a fitted effect of over 65% in size
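ClpP 10 microg/mL final, pH 8 Tris/KCl buffer with BSA, glycerol, Tween-20; compound pinned in; FRET-FV substrate; RT 20 min; Ex320/Em430; ΔFRET vs ADEP 5.8 microM, DMSO, no enzyme.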
Eya2 inh: blocks the phosphatase activity of human Eya2. recombinant Eya2, OMFP fluorescence dephosphorylation (OMFP is methylfluorescein phosphate). Potency, µM (top dose mostly 76.9 µM), for the others: top-dose activity, negative = inhibition, most hits filed as inhibitors. 330,000 tested, 0.006% active. AID 488837; note: % is set by controls: 0 for no effect and ±100 for the full control effect
Target sequence (O00167 whole entry, looked up): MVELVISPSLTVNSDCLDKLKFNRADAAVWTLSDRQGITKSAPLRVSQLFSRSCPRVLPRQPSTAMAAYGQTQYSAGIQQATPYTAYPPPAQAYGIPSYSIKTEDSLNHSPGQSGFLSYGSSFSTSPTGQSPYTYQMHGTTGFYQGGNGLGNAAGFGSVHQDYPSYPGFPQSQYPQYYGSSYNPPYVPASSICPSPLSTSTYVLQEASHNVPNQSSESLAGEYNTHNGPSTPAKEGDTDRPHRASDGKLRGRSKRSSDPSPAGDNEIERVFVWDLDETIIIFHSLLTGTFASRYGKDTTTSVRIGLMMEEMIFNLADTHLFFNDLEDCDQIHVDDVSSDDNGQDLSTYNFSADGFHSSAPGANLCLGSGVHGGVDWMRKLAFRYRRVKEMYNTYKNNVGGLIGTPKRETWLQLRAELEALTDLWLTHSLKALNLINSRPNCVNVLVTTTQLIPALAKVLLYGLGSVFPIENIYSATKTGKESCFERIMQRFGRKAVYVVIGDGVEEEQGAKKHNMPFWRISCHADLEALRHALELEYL
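Eya2 protein (added as 0.2 uM solution) was preincubated with compound for 10 min at ambient temperature in 50 mM HEPES pH 7.5, 50 mM NaCl, 5 uM MgCl2, 0.05% BSA, 1 mM DTT. OMFP (added at 50 uM) then reacted 10 min; fluorescence read at 485/525 nm.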
GALK inhibitor: blocks human galactokinase activity; Purified GALK, Kinase-Glo residual ATP luminescence; Potency, µM (doses to about 57.5 µM), for the others: at the highest dose activity change, negative = inhibition, most hits filed as inhibitors; 270,000 tested, 0.007% active; note: % is set by controls: 0 for no effect and ±100 for the full control effect
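GALK at 5 nM final was combined with compound, 35 uM ATP and 100 uM galactose in HEPES pH8.0 with MgCl2 and DTT. The reaction ran one hour at room temperature before luminescent ATP detection.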
The depositor's hits bear a star; ? = inconclusive; · = not tested or not shown; ! = not active in a repeat. Unless noted, calls come from the whole dose curve; as a rule, active = well fitted inhibition curve with a large enough effect; inconclusive = small, poorly fitted or top-dose-only effect, or effect the other way; inactive = flat fitted curve, though single readings scatter. Potency is the fitted concentration of half-maximal effect.

SMILES	USP2a block	ClpP mod	Eya2 inh	GALK inhibitor
CCOc1ccc(-c2nc(C#N)c(NCC(C)C)o2)cc1	0%	40µM*	-2%	5%
Cc1cc(C)c(NC(=S)N(CCN(C)C)C(C)c2cccnc2)c(C)c1 (stereo not given)	-1%	16µM*	-3%	2%
O=C(Nc1sc2c(c1-c1nc3ccccc3[nH]1)CCCC2)C1CCCC1	-11%	10µM*	0%	-1%
CCc1ccccc1NS(=O)(=O)c1ccc2[nH]cc(C(=O)N(CC)Cc3ccccc3)c(=O)c2c1	·	5%	·	·
CC(C)N(C(=O)CSc1nnnn1C1CCCC1)C(C)C	-1%	0%	-6%	1%
Cc1ccc2[nH]c3nc(NN)nnc3c2c1	3%	28µM*	-8%	0%
Cn1c(=O)c2c(ncn2CC(=O)N2CCOCC2)n(C)c1=O	-1%	32µM*	-16%	-1%
CCCNC(=O)CC(NS(=O)(=O)c1ccc(Cl)cc1)c1ccco1 (stereo not given)	2%	0%	-4%	-2%
C=CCc1cccc2cc(C(=O)NC)c(=O)oc12	2%	22µM*	9%	0%
CCOc1ccc(NC(=O)c2cnc3sc(N4CCOCC4)nn3c2=O)cc1	·	-5%	·	·
C=CCn1c(-c2ccc(C)cc2)nc2ccccc21	4%	7.1µM*	-15%	0%
NC(=O)CSc1nc(-c2ccccc2)c(-c2ccccc2)o1	0%	?	-20%	-1%
O=c1[nH]c(/C=C/c2ccccc2OC(F)F)nc2c1cnn2-c1ccccc1	2%	11µM*	-5%	-2%
CCOC(=O)COc1ccc2c(c1)C(=O)CC(C)(c1cccnc1)O2 (stereo not given)	-4%	28µM*	-14%	-1%
CCCCC(=O)Nc1ccc2oc(-c3cccnc3)nc2c1	-4%	18µM*	-4%	1%
O=c1c(Cl)c(O)c2cccc3c4ccccc4n1c23	-2%	14µM*	-37%	·
COc1ccc(-c2cc(=O)n(-c3ccc([N+](=O)[O-])cc3)[nH]2)cc1	-10%	28µM*	-4%	-1%
Cc1nn(-c2ccccc2)c2nc(C3CC3)cc(C(=O)NCc3ccccc3Cl)c12	·	4%	·	·
COc1ccc(-c2cc(C(=O)OCC(=O)NC3CC3)c3ccccc3n2)cc1OC	0%	·	-11%	·
CCOC(=O)Nc1nnc(-c2cccc(OC)c2)s1	1%	7%	-4%	0%
O=C(NCCCN1CCCC1=O)c1cc(-c2ccc(F)cc2)nc2ccccc12	1%	8.9µM*	5%	·
O=C1Cc2cccc3cccc1c23	8%	22µM*	7%	0%
CCOC(=O)C(CC)Sc1nnc(COc2ccc(C)cc2)n1-c1ccccc1 (stereo not given)	2%	1%	-15%	0%
COc1cccc(NC(=O)c2cc(CN3C(=O)c4ccccc4C3=O)ccc2OC)c1	0%	10µM*	-1%	1%
CCOc1ccccc1CNC(=O)c1cc(-c2ccc(Cl)s2)nc2ccccc12	·	28µM*	·	·
SMILES	USP2a block	ClpP mod	Eya2 inh	GALK inhibitor
O=S(=O)(NCc1ccc2c(c1)OCO2)c1cccc(F)c1	0%	28µM*	-5%	0%
COc1ccc2oc(=O)c(-c3nc(C)cs3)cc2c1	10%	-19%	12%	8%
Cc1cc(C)c(S(=O)(=O)c2ccccc2)c(Cl)n1	-1%	14µM*	-23%	2%
CNc1ccccc1C(=O)OCC(=O)N(CCOC)c1c(N)n(CC(C)C)c(=O)[nH]c1=O	1%	22µM*	-17%	·
COC(=O)c1cc2c(s1)-c1ccccc1CC2	4%	?	3%	1%
Cc1nc(SCC(=O)NC(=O)NCc2ccccc2)nc(C)c1C	0%	-1%	18%	3%
CCCCN(Cc1cc2cc(OC)ccc2[nH]c1=O)C(=O)c1ccccn1	1%	20µM*	5%	0%
COc1ccc2oc(-c3ccc(C)c(NC(=O)CSc4ccc(Cl)cc4)c3)nc2c1	1%	11µM*!	-5%	-1%
COc1ccc(NC(=O)CCS(=O)(=O)c2nc(-c3cccs3)cc(C(F)(F)F)n2)cc1OC	·	17%	·	·
COc1ccc(-c2csc(NCc3ccco3)n2)cc1C	4%	1%	0%	0%
Cc1cc(C)c(OCC(=O)Nc2cccc(-c3nc4ncccc4o3)c2)c(Br)c1	·	-16%	·	·
CCc1cc2c(CN3CCN(CCO)CC3)cc(=O)oc2cc1O	-2%	14µM*	17%	4%
COC(=O)c1ccc(Cn2ccc(=O)[nH]c2=O)cc1	·	14µM*	·	·
COC(C[C@@H]1O[C@@H]1[C@H](O)[C@H](C)OCc1ccccc1)OC	-4%	0%	11%	-1%
COc1ccc2[nH]c(C(=O)NCCN3CCCCC3)cc2c1	0%	·	-9%	0%
CCc1c(C)[nH]n(-c2nc(-c3cccc([N+](=O)[O-])c3)cs2)c1=O	1%	-20%	-2%	3%
CNC(=O)c1cc(C(=O)c2ccccc2Br)c[nH]1	2%	·	-2%	-1%
CCOC(=O)c1ccc(N=Cc2nc3ccccc3n2C)cc1	2%	-5%	-2%	0%
CCOC(=O)C1=C(C)OC(N)=C(C#N)C1c1cc2cc(C)ccc2nc1N1CCCCC1 (stereo not given)	5%	28µM*	-35%	-5%
O=C(O)CCc1nn2c3ccccc3n(CCN3CCCCC3)c2nc1=O	3%	28µM*	12%	6%
Nn1c(SCC(=O)N2CCCCCC2)nnc1-c1ccncc1	3%	0%	9%	0%
CCCCc1cc(=O)oc2c3c(cc(OCC(=O)N4CCC[C@H]4C(=O)O)c12)OC(C)(C)CC3	2%	5%	1%	·
CCOc1ccc(NS(=O)(=O)c2ccc(C(=O)N3CC(C)OC(C)C3)cc2)cc1 (stereo not given)	-1%	1%	-12%	·
Cc1c(-n2c(SCC(=O)O)nnc2-c2ccccc2Cl)c(=O)n(-c2ccccc2)n1C	-1%	35µM*	3%	5%
COc1cc2ccccc2cc1C(=O)O	7%	?	6%	0%
SMILES	USP2a block	ClpP mod	Eya2 inh	GALK inhibitor
O=C(COc1ccc2c(-c3ccccc3)cc(=O)oc2c1)NCCCN1CCOCC1	1%	1%	11%	6%
COc1ccc(-c2nc(SCC(=O)Nc3ccc4c(c3)OCCO4)c(-c3ccc(F)cc3)[nH]2)cc1	·	-5%	·	·
COCCn1c(=O)[nH]c2cc(C(=O)OC)ccc2c1=O	1%	28µM*	4%	-1%
CC(=O)C1=C(O)C(=O)N(Cc2ccccc2)C1c1ccc([N+](=O)[O-])cc1 (stereo not given)	0%	·	0%	·
CCOc1cc2[nH]c(=S)n(CCN3CCCCC3CC)c(=O)c2cc1OCC (stereo not given)	1%	0%	10%	1%
O=C(c1ccc(Br)cc1)N(C1=NCCCCS1)c1ccccc1	1%	-2%	-2%	-2%
